This is part of a sample that, as a whole, favours compounds with a hit. Of some 79,000 tested, about 15% had one in any assay. Active and inactive are the calls of the source. No stated cut-off is given here; in the data, active means growth inhibition above about 70%; inactive means the rest.
Legend:
[1] = NCI Yeast Anticancer Drug Screen. Data for the wt1 strain (AID 149);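 further: 0% = growth of vehicle-treated wt1 cultures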; settings: S. cerevisiae wt1 strain (SPY 50644) growth inhibition, hits give high values
In short: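 wt1 yeast, compound-treated; % growth inhibition vs vehicle control.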

[2] = NCI Yeast Anticancer Drug Screen. Data for the rad50EPP+ strain (AID 151);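 further: 0% = growth of vehicle-treated control cultures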; settings: S. cerevisiae rad50 mutant strain, hits give high values
In short: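 In this screen, rad50EPP+ yeast were exposed to compounds. Growth inhibition was scored against vehicle-treated controls.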

[3] = NCI Yeast Anticancer Drug Screen. Data for the mgt1 strain (AID 153); settings: S. cerevisiae mgt1 mutant growth inhibition, hits give high values
In short: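 mgt1 strain exposed; growth vs vehicle control recorded as inhibition.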

[4] = NCI Yeast Anticancer Drug Screen. Data for the rad50 strain (AID 155);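 further: 0% = growth of vehicle-only cultures of the same strain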; settings: S. cerevisiae rad50 strain growth inhibition, hits give high values
In short: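 Genetically altered yeast (DNA repair pathway); compound treatment; growth inhibition vs vehicle ctrl.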

[5] = NCI Yeast Anticancer Drug Screen. Data for the mec2-1 strain (AID 157); settings: S. cerevisiae mec2-1 strain, hits give high values
In short: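 Vehicle-treated cultures served as reference for growth inhibition of compound-exposed mec2-1 yeast.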

[6] = NCI Yeast Anticancer Drug Screen. Data for the rad14 strain (AID 159);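 further: 0% = growth of vehicle-treated control cultures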; settings: S. cerevisiae rad14 strain growth inhibition, hits give high values
In short: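 Test compounds were applied to a repair-deficient yeast strain. Its growth was then compared with that of cultures given vehicle alone, and inhibition was expressed relative to those controls.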

[7] = NCI Yeast Anticancer Drug Screen. Data for the sgs1 mgt1 strain (AID 161);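 further: 0% = growth of cultures given vehicle only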; settings: S. cerevisiae sgs1 mgt1 strain, hits give high values
In short: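 Read-out: growth inhibition vs vehicle controls. Cells: mutant yeast strain deficient in DNA damage repair.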

[8] = NCI Yeast Anticancer Drug Screen. Data for the CLN2oe strain (AID 163);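 further: 0% = growth of vehicle-only control cultures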; settings: S. cerevisiae CLN2oe strain, hits give high values
In short: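 Inhibition relative to vehicle-treated yeast is reported. Cells: strain with genetic alteration in cell-cycle control, grown with compound.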

[9] = NCI Yeast Anticancer Drug Screen. Data for the cln2 rad14 strain (AID 165);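 further: 0% = growth equal to vehicle treated cultures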; settings: S. cerevisiae cln2 rad14 strain, hits give high values
In short: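 Each compound was tested on cln2 rad14 yeast. Inhibition of growth was calculated against vehicle-exposed controls.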

[10] = NCI Yeast Anticancer Drug Screen. Data for the bub3 strain (AID 167); settings: S. cerevisiae bub3 mutant strain, hits give high values
In short: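 Yeast carrying a defined mutation is treated with each compound, and growth is compared with that of vehicle-exposed cells to give inhibition.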

[11] = NCI Yeast Anticancer Drug Screen. Data for the wt2 strain (AID 169);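 further: 0% = growth of vehicle-treated yeast cultures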; settings: S. cerevisiae wt2 strain growth inhibition, hits give high values
In short: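 Inhibition of yeast growth was determined after compound treatment, normalised to controls receiving only vehicle.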

[12] = NCI Yeast Anticancer Drug Screen. Data for the mlh1 strain (AID 171);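 further: 0% = growth of vehicle-treated control cultures of the same strain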; settings: S. cerevisiae mlh1 strain growth inhibition, hits give high values
In short: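 Vehicle-normalised growth inhibition of a repair- or checkpoint-altered yeast strain following compound treatment.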

[13] = NCI Yeast Anticancer Drug Screen. Data for the sgs1 strain (AID 173);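 further: 0% = growth of vehicle-only control cultures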; settings: S. cerevisiae sgs1 mutant, hits give high values
In short: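 Screen format: yeast with repair or checkpoint alterations, compound exposure, growth read relative to vehicle.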

[14] = NCI Yeast Anticancer Drug Screen. Data for the mlh1 rad18 strain (AID 175); settings: S. cerevisiae mlh1 rad18 strain growth inhibition, hits give high values
In short: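 Vehicle-treated cultures served as the reference for growth inhibition in a yeast strain carrying DNA damage repair alterations exposed to each compound.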

[15] = NCI Yeast Anticancer Drug Screen. Data for the rad18 strain (AID 177); settings: S. cerevisiae rad18 mutant growth inhibition, hits give high values
In short: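 Test articles were incubated with altered yeast defective in DNA damage repair. Results are given as inhibition of growth versus vehicle.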

[16] = at 5.0 µM (retest, dose inferred, filed as 0.5)
[17] = at 50.0 µM (retest, dose inferred, filed as 5.0)

Measured: growth inhibition

CC1CCC2(NC1)OC1CC3C4CCC5CC(OC6OC(CO)C(OC7OC(CO)C(O)C(OC8OCC(O)C(O)C8O)C7OC7OC(CO)C(O)C(O)C7O)C(O)C6O)CCC5(C)C4CCC3(C)C1C2C (stereo unspecified)
inactive: [1]; at 1.2 µM -6% | [1]; at 3.7 µM -15% | [1]; at 11.0 µM -18% | [1]; at 33.0 µM -17% | [1]; at 100.0 µM 40% | [2]; at 1.2 µM 21% | [2]; at 3.7 µM 3% | [2]; at 11.0 µM 8% | [2]; at 33.0 µM 13% | [2]; at 100.0 µM 27% | [3]; at 1.2 µM -2% | [3]; at 3.7 µM -10% | [3]; at 11.0 µM -11% | [3]; at 33.0 µM -11% | [3]; at 100.0 µM 44% | [4]; at 1.2 µM -2% | [4]; at 3.7 µM -16% | [4]; [16] 1% | [4]; at 11.0 µM -14% | [4]; at 33.0 µM -6% | [4]; at 50.0 µM 28.9% | [4]; at 100.0 µM 62% | [5]; at 1.2 µM 13% | [5]; at 3.7 µM -14% | [5]; [16] 13% | [5]; at 11.0 µM -15% | [5]; at 33.0 µM 2% | [5]; at 50.0 µM 6.1% | [5]; at 100.0 µM 14% | [6]; at 1.2 µM 18% | [6]; at 3.7 µM 6% | [6]; at 11.0 µM -5% | [6]; at 33.0 µM -18% | [7]; [16] 1% | [7]; at 50.0 µM -24.1% | [8]; at 1.2 µM -15% | [8]; at 3.7 µM -14% | [8]; at 11.0 µM -10% | [8]; at 33.0 µM -4% | [8]; at 100.0 µM 46% | [9]; [16] -19% | [9]; [17] 68% | [9]; at 50.0 µM 28.8% | [10]; at 1.2 µM 0% | [10]; at 3.7 µM -19% | [10]; [16] 10% | [10]; at 11.0 µM -27% | [10]; at 33.0 µM -10% | [10]; at 50.0 µM 11.1% | [10]; at 100.0 µM 45% | [11]; at 1.2 µM -7% | [11]; at 3.7 µM -20% | [11]; at 11.0 µM -22% | [11]; at 33.0 µM -11% | [12]; at 1.2 µM -4% | [12]; at 3.7 µM -5% | [12]; at 11.0 µM -8% | [12]; at 33.0 µM -12% | [13]; at 1.2 µM 2% | [13]; at 3.7 µM 0% | [13]; at 11.0 µM 2% | [13]; at 33.0 µM -4% | [13]; at 100.0 µM 61% | [14]; [16] 59% | [15]; at 1.2 µM 4% | [15]; at 3.7 µM -19% | [15]; at 11.0 µM -14% | [15]; at 33.0 µM -25% | [15]; at 100.0 µM 61%
active: [4]; [17] 98% | [5]; [17] 97% | [6]; at 100.0 µM 77% | [7]; [17] 93% | [10]; [17] 74% | [11]; at 100.0 µM 99% | [12]; at 100.0 µM 90% | [14]; [17] 97% | [14]; at 50.0 µM 87.6%

Oc1cccc2nc3ccccc3nc12
inactive: [1]; at 1.2 µM -55% | [1]; at 3.7 µM -46% | [1]; at 11.0 µM -30% | [1]; at 33.0 µM 1% | [2]; at 1.2 µM -47% | [2]; at 3.7 µM -31% | [2]; at 11.0 µM 6% | [2]; at 33.0 µM 63% | [4]; at 1.2 µM -4% | [4]; at 3.7 µM -8% | [4]; [16] -14% | [4]; at 11.0 µM 5% | [4]; at 33.0 µM 54% | [4]; at 50.0 µM 65.4% | [5]; at 1.2 µM -48% | [5]; at 3.7 µM -44% | [5]; [16] 9% | [5]; at 11.0 µM -33% | [5]; at 33.0 µM 24% | [5]; [17] 47% | [5]; at 50.0 µM 68.5% | [6]; at 1.2 µM -31% | [6]; at 3.7 µM -32% | [6]; at 11.0 µM -27% | [6]; at 33.0 µM 19% | [7]; [16] -4% | [7]; [17] 29% | [7]; at 50.0 µM 21% | [8]; at 1.2 µM -27% | [8]; at 3.7 µM -14% | [8]; at 11.0 µM -22% | [8]; at 33.0 µM 6% | [9]; [16] 1% | [9]; [17] 13% | [9]; at 50.0 µM 35.4% | [10]; at 1.2 µM -31% | [10]; at 3.7 µM -28% | [10]; [16] -3% | [10]; at 11.0 µM -16% | [10]; at 33.0 µM -4% | [10]; [17] 35% | [10]; at 50.0 µM 47.2% | [11]; at 1.2 µM -48% | [11]; at 3.7 µM -44% | [11]; at 11.0 µM -39% | [11]; at 33.0 µM -9% | [12]; at 1.2 µM -58% | [12]; at 3.7 µM -33% | [12]; at 11.0 µM -27% | [12]; at 33.0 µM 12% | [13]; at 1.2 µM -43% | [13]; at 3.7 µM -44% | [13]; at 11.0 µM -41% | [13]; at 33.0 µM -18% | [14]; [16] -41% | [14]; [17] 58% | [14]; at 50.0 µM 64.5% | [15]; at 1.2 µM -29% | [15]; at 3.7 µM -26% | [15]; at 11.0 µM -14% | [15]; at 33.0 µM 27%
active: [1]; at 100.0 µM 88% | [2]; at 100.0 µM 96% | [4]; [17] 73% | [4]; at 100.0 µM 95% | [5]; at 100.0 µM 94% | [6]; at 100.0 µM 92% | [8]; at 100.0 µM 93% | [10]; at 100.0 µM 94% | [11]; at 100.0 µM 75% | [12]; at 100.0 µM 92% | [13]; at 100.0 µM 86% | [15]; at 100.0 µM 93%

O=P(CP(=O)(c1ccccc1)c1ccccc1)(c1ccccc1)c1ccccc1.[CH3][Sn]([CH3])([Cl])[Cl]
inactive: [4]; [16] 6% | [4]; [17] 27% | [4]; at 50.0 µM 21.4% | [5]; [16] 21% | [5]; [17] 9% | [7]; [16] 5% | [7]; [17] 8% | [7]; at 50.0 µM 22.9% | [9]; [16] 3% | [9]; [17] -12% | [9]; at 50.0 µM 8.35% | [10]; [16] 0% | [10]; [17] 8% | [10]; at 50.0 µM 4.25% | [14]; [16] 2% | [14]; [17] 15% | [14]; at 50.0 µM 19.4%
active: [5]; at 50.0 µM 89.3%

O=c1ssc(Cl)c1Cl
active: [4]; [16] 97% | [4]; [17] 98% | [4]; at 50.0 µM 86.5% | [5]; [16] 96% | [5]; [17] 100% | [5]; at 50.0 µM 89.2% | [7]; [16] 100% | [7]; [17] 100% | [7]; at 50.0 µM 89.7% | [9]; [16] 93% | [9]; [17] 98% | [9]; at 50.0 µM 89.1% | [10]; [16] 99% | [10]; [17] 100% | [10]; at 50.0 µM 87.6% | [14]; [16] 97% | [14]; [17] 98%
